Records with an inconclusive call do not appear. The source made the active and inactive calls. Calls follow the shape of the dose curve; as a rule, active = well fitted inhibition curve with a large enough effect; inconclusive = small, poorly fitted or top-dose-only effect, or effect the other way; inactive = flat fitted curve, though single readings scatter.
The molecules below were run against ATPase family AAA domain-containing protein 5 (Homo sapiens) (UniProt Q96QE3) (assay: Validation screen for small molecules that inhibit ELG1-dependent DNA repair in human embryonic kidney (HEK293T) cells expressing luciferase-tagged ELG1 (AID 493107; also: nearly all actives have a fitted effect of over 70% in size;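 as to activity change, negative = decrease: inhibitors lower the ELG1-luciferase luminescence signal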)). Conditions: HEK293T ELG1-luciferase level, luminescence, 5-fluorouridine co-treatment, 16 h; series mostly up to 46.1 µM; activity change, negative = decrease: at the top concentration.
Description: NIH Molecular Libraries Probe Production Network [MLPCN]
NIH Chemical Genomics Center [NCGC]
Assay Provider: Kyungjae Myung, NHGRI, NIH
Keywords: MLPCN, qHTS, NCGC, genotoxicity, cancer
Cancer cells divide rapidly compared to normal cells in the body. During cell division, cancer cells need to duplicate their genome by DNA replication. The failure of genome duplication leads to cancer cells' death. Therefore, inhibitors of DNA replication could specifically kill cancer cells. Based on this concept, many chemotherapeutic agents were developed and have been used to treat cancer patients. However, there are a limited number of agents available in the clinical setting, and some of those that do exist have low efficacy and severe side effects. Therefore, if we can find the compounds that effectively block DNA replication either by directly damaging DNA or by inhibiting other cellular mechanisms, the options for cancer treatment will be broadened. With this in mind, we developed a quantitative high-throughput ELG1-luciferase reporter gene assay. Small molecules that specifically block ELG1 function in response to DNA damage can be identified by monitoring the suppression of luciferase activity. Since ELG1 defines a pathway for repairing DNA damage, agents blocking ELG1 function can be used to sensitize cancer cells to chemotherapeutic agents whose mechanism of action involves the induction of DNA damage.
For genotoxicity screening, 2,000 cells in 4 uL/well were dispensed into white, solid-bottom 1536-well plates using a solenoid-based dispenser. Following transfer of 1 uL 5-Fluorouridine and 23 nL compound or DMSO vehicle by a pin tool, the plates were incubated 16 hr at 37 °C and 5% CO2. 5 ul ONE-Glo (Promega) was then added to each plate and following a 30 min incubation at room temperature, luciferase activity was quantified on a ViewLux CCD-based plate reader.
% is scaled to controls: 0 for no effect and ±100 for the full control effect; potency is read from the fitted curve at half-maximal effect.

Sequence of ATPase family AAA domain-containing protein 5 (Homo sapiens) (Q96QE3 whole entry, looked up, the tested form may be a part): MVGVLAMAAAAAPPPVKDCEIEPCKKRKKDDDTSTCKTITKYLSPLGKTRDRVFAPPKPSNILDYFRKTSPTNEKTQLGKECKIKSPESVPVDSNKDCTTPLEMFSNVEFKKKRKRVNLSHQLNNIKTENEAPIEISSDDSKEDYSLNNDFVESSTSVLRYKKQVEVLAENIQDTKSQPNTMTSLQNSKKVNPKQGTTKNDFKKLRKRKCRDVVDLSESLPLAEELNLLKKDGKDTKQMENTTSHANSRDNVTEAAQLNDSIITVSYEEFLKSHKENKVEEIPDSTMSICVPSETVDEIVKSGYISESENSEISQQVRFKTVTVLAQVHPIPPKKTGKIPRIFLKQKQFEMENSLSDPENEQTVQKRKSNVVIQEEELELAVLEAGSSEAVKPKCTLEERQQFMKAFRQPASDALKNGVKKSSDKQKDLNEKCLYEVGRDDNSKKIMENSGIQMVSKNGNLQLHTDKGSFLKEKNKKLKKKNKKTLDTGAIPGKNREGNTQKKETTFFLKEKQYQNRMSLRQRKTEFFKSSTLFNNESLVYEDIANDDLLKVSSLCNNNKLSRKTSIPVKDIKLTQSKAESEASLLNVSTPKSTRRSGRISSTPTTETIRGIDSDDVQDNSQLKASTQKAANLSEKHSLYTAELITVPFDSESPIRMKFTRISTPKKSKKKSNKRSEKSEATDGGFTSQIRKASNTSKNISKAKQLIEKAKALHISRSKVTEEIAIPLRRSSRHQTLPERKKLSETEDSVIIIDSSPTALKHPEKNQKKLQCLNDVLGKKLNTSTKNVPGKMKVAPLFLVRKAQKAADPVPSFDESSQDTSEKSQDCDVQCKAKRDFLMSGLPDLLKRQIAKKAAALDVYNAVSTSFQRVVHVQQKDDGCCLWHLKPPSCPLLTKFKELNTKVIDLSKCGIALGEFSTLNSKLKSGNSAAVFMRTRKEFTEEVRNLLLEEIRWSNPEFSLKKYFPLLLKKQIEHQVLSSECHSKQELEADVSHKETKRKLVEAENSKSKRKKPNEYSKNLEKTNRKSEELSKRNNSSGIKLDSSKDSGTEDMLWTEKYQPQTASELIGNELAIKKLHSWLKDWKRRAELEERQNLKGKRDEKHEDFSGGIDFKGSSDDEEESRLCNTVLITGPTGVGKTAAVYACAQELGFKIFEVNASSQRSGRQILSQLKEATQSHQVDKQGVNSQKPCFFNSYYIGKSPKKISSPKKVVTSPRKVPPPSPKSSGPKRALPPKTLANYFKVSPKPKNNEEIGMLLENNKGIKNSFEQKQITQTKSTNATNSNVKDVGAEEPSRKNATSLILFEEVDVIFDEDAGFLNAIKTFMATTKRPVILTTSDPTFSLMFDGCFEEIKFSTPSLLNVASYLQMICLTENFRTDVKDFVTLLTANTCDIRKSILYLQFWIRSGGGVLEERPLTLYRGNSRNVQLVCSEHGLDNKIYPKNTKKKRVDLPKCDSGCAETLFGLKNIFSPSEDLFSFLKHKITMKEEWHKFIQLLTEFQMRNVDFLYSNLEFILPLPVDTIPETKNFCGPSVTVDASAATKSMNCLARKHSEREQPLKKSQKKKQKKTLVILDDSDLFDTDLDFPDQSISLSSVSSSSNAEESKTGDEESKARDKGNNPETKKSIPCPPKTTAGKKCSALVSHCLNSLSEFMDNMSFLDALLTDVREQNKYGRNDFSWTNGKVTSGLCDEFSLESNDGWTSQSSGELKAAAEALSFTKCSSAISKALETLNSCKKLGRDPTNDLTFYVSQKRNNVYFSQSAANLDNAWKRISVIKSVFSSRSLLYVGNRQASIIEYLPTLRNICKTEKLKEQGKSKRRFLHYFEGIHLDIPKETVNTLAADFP

Structure (SMILES) | activity change, negative = decrease | Potency
CN1CCN(c2nc3cc(C(F)(F)F)ccc3n3cccc23)CC1 | -14.5% (inactive) | –
COc1ccc(C(=O)NCc2cccnc2)cc1C(=O)NCc1cccnc1 | 13.7% (inactive) | –
OC1(c2ccc(Cl)cc2)CCN(Cc2c[nH]c3ccccc23)CC1 | -7.7% (inactive) | –
COc1ccc2c(c1)c(CC(=O)O)c(C)n2Cc1ccc(Cl)cc1 | 22.8% (inactive) | –
NCCC1CCCC(CCN)N1 (stereo not given) | -0.0884% (inactive) | –
O=C(O)CCC(=O)N1CCCC1C(=O)O (stereo not given) | 26.1% (inactive) | –
O=C(O)c1cc2cc(F)ccc2[nH]1 | 16.3% (inactive) | –
CO/N=C(\C(=O)N[C@@H]1C(=O)N2C(C(=O)O)=C(CSc3nc(=O)c(O)nn3C)CSC12)c1csc(N)n1 (stereo not given in full) | 8.44% (inactive) | –
CC(C)NCC(O)COc1ccc(CC(N)=O)cc1 (stereo not given) | 17.2% (inactive) | –
O=c1[nH]c2cc(Cl)ccc2c(O)c1-c1ccc(Oc2ccccc2)cc1 | -6.13% (inactive) | –
C=C(C)C1CC=C(C(=O)O)CC1 (stereo not given) | 16.6% (inactive) | –
COC1(C2=NCCN2)COc2ccccc2O1 (stereo not given) | 10.8% (inactive) | –
CCCCCCC/C=C\CCCCCCCCC(=O)O | 1.97% (inactive) | –
CC(N)(C(=O)O)c1ccc(C(=O)O)cc1 (stereo not given) | -15.2% (inactive) | –
CSc1nc(N)c2ncn([C@@H]3O[C@H](COP(=O)(O)OP(=O)(O)O)C(O)[C@H]3O)c2n1 (stereo not given in full) | 16.9% (inactive) | –
N#CC(C#N)=C(N)/C(C#N)=C/c1ccc(O)cc1 | -9.07% (inactive) | –
O=C(O)/C(=C/c1c(C(=O)O)[nH]c2cc(Cl)cc(Cl)c12)c1ccccc1 | -0.346% (inactive) | –
CCCCCCCCCC(=O)NC(CN1CCOCC1)[C@H](O)c1ccccc1 (stereo not given in full) | 0.666% (inactive) | –
CSC(=N)N | 4.75% (inactive) | –
O=C(O)C1=CCNCC1 | 5.56% (inactive) | –

Structure (SMILES) | activity change, negative = decrease | Potency
Cc1cc(Cn2cnc3c2C[C@@H](C(=O)O)N(C(=O)C(c2ccccc2)c2ccccc2)C3)ccc1N | 17.5% (inactive) | –
NOCC(=O)O | -8.39% (inactive) | –
CC(=O)N[C@@H](Cc1c[nH]c2ccccc12)C(=O)OCc1cc(C(F)(F)F)cc(C(F)(F)F)c1 | -16.2% (inactive) | –
CN(C)C(=O)/N=N/C(=O)N(C)C | 3.28% (inactive) | –
NC1C=CC=C(C(=O)O)C1 (stereo not given) | -9.08% (inactive) | –
C#CCn1c(=O)c2c(ncn2C)n(C)c1=O | -4.74% (inactive) | –
COc1ccccc1N1CCN(CCCNc2c(C)c(=O)n(C)c(=O)n2C)CC1 | 11.7% (inactive) | –
Nc1nc2c(cnn2CCc2ccccc2)c2nc(-c3ccco3)nn12 | -6% (inactive) | –
CN[C@H](CC(=O)O)C(=O)O | 4.68% (inactive) | –
COc1cccc(OC)c1OCCNCC1CSc2ccccc2O1 (stereo not given) | -12.5% (inactive) | –
CC1C(=O)N(C)C(=O)c2nc[nH]c21 (stereo not given) | -1.57% (inactive) | –
CC(C)(C)c1ccc(/C=C/C(=O)Nc2ccc3c(c2)OCCO3)cc1 | – | 18.3 µM (active)
NC1CONC1=O (stereo not given) | -11.7% (inactive) | –
Cc1nc2n(c(=O)c1CCN1CCC(c3noc4cc(F)ccc34)CC1)CCCC2O (stereo not given) | 12.4% (inactive) | –
O=C(O)c1ccccc1Nc1ccccc1 | 7.51% (inactive) | –
O=c1ccc2c(OCCCCc3ccccc3)c3ccoc3cc2o1 | -23.5% (inactive) | –
COc1cc([C@@H]2c3cc4c(cc3[C@H](O)C3COC(=O)[C@@H]32)OCO4)cc(OC)c1OC (stereo not given in full) | -15.5% (inactive) | –
CC#CCOC(=O)c1c(C)nc2sc3c(c2c1N)CCC(O)C3 (stereo not given) | -11.3% (inactive) | –
NC(Cc1cccc(-c2ccccc2CP(=O)(O)O)c1)C(=O)O (stereo not given) | -8.17% (inactive) | –
CCCOC(=O)c1c(-c2ccccc2)nc(CC)c(C(=O)SCC)c1CCC | 5.85% (inactive) | –
